Among the data in PubChem BioAssay (EPA / NIEHS) are outcome and AC50 values, retold here.

Calls of active or inactive are those of the source. The calls were made as follows: active = hit-call score of the fitted dose curve at least 0.9, where 1 is the maximum; inactive = score below 0.9.

Common to all, as to settings: mRNA level, 48 h; actives raise or lower the signal
Read-out in assay [1]: flavin-containing dimethylaniline monooxygenases 3 (FMO3), FMO3 (gene 2328)
Description: LTEA_HepaRG_FMO3: Life Technologies and Expression Analysis (LTEA) Assay for flavin-containing dimethylaniline monooxygenases 3 (FMO3) using HepaRG (AID 2283453).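 As to AC50: FMO3 transcript by TaqMan qRT-PCR normalized to ACTB GAPDH and POLR2A.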 Put shortly: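 Eight-point concentration-response in serum-free HepaRG cultures (top 100 uM, 0.5% DMSO, 48 h). Read-out: FMO3 mRNA level normalized to three endogenous control genes, fitted bidirectionally versus vehicle.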

Read-out in assay [2]: Cytochrome P450 (CYP1A1), CYP1A1 (gene 1543)
Description: LTEA_HepaRG_CYP1A1: Life Technologies and Expression Analysis (LTEA) Assay for Cytochrome P450 (CYP1A1) using HepaRG (AID 2283454). Put shortly: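 Induction of CYP1A1 mRNA in a human hepatic cell line was measured 48 h after dosing, with 1 mM phenobarbital as induction positive control and 0.5% DMSO vehicle as baseline for bidirectional curve fitting.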

Read-out in assay [3]: CFLAR gene, CFLAR (gene 8837)
Description: LTEA_HepaRG_CFLAR: Life Technologies and Expression Analysis (LTEA) Assay for CFLAR gene using HepaRG (AID 2283455). Summed up:
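Gain- or loss-of-signal changes in CFLAR transcript were fitted bidirectionally relative to 0.5% DMSO. Cells (HepaRG, duplicate wells) were dosed for 48 h across eight half-log concentrations topping at 100 uM; quantitation by TaqMan qRT-PCR.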

Read-out in assay [4]: Forkhead box O1 (FOXO1), FOXO1 (gene 2308)
Description: LTEA_HepaRG_FOXO1: Life Technologies and Expression Analysis (LTEA) Assay for Forkhead box O1 (FOXO1) using HepaRG (AID 2283456). Put shortly: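 Using one lot of HepaRG hepatic cells kept in 0.5% DMSO, the team applied test chemicals in duplicate, half-log dilutions from 100 uM, for 48 h. Expression, normalised to ACTB/GAPDH/POLR2A, was compared with vehicle in either direction.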

Read-out in assay [5]: growth arrest and DNA damage 45 (GADD45A), GADD45A (gene 1647)
Description: LTEA_HepaRG_GADD45A: Life Technologies and Expression Analysis (LTEA) Assay for growth arrest and DNA damage 45 (GADD45A) using HepaRG (AID 2283458). Summed up: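 HepaRG, 48 h exposure, 8 conc. (top 100 uM, half-log steps), 0.5% DMSO vehicle, duplicates. Read-out: qRT-PCR mRNA level, housekeeping-normalized (ACTB/GAPDH/POLR2A). Curves fit bidirectionally vs DMSO baseline.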

Read-out in assay [6]: Forkhead box O3 (FOXO3), FOXO3 (gene 2309)
Description: LTEA_HepaRG_FOXO3: Life Technologies and Expression Analysis (LTEA) Assay for Forkhead box O3 (FOXO3) using HepaRG (AID 2283459). Put shortly: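 Gene-expression endpoint: FOXO3 transcript level by qRT-PCR in HepaRG cultures treated 48 h with chemicals up to 100 uM (half-log, 0.5% DMSO vehicle).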

Read-out in assay [7]: ABC Transporter (ABCB1), ABCB1 (gene 5243)
Nature of the assay: LTEA_HepaRG_ABCB1: Life Technologies and Expression Analysis (LTEA) Assay for ABC Transporter (ABCB1) using HepaRG (AID 2283460). Summed up:
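Human liver HepaRG line treated 48 h with up to 100 uM compound (eight half-log points, 0.5% DMSO); ABCB1 mRNA change fitted bidirectionally against DMSO controls.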

Read-out in assay [8]: growth arrest and DNA damage 45 (GADD45B), GADD45B (gene 4616)
Nature of the assay: LTEA_HepaRG_GADD45B: Life Technologies and Expression Analysis (LTEA) Assay for growth arrest and DNA damage 45 (GADD45B) using HepaRG (AID 2283461). Summed up: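 Values are bidirectional concentration-response fits against 0.5% DMSO controls. Underlying data: qRT-PCR mRNA levels in human HepaRG liver cells treated 48 h in serum-free induction medium, eight concentrations topping at 100 uM.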

Read-out in assay [9]: ABC Transporter (ABCC3), ABCC3 (gene 8714)
Nature of the assay: LTEA_HepaRG_ABCC3: Life Technologies and Expression Analysis (LTEA) Assay for ABC Transporter (ABCC3) using HepaRG (AID 2283462). Put shortly: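 Differentiated HepaRG liver cells receive test chemicals at eight concentrations (max 100 uM) for 48 h. Expression of ABCC3 is quantified by qRT-PCR against ACTB, GAPDH and POLR2A, and activity is fitted in both directions against the DMSO control.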

On to `COC(=O)c1ccccc1O`, for which the outcome in assay [1], in [2], in [3], in [4], in assay [5] and in assay [6] was inactive. The result in assay [7], in [8] and in [9] was inactive.
For `COC(=O)c1c(Cl)c(Cl)c(C(=O)OC)c(Cl)c1Cl`, the molecule was classed as inactive in assay [1], in [3], in [4], in [5], in assay [6] and in assay [7]. Besides, the outcome in assay [8] and in assay [9] was inactive. The AC50 in assay [2] was 50 µM (active).
Consider `CCOC(=O)COc1ccc2c(c1)CC(NCC(O)c1cccc(Cl)c1)CC2` (stereo not drawn), for which the result in assay [1], in assay [2], in [3], in [4], in [5] and in [6] was inactive. Moreover, the molecule was classed as inactive in [7], in assay [8] and in assay [9].
With `CC(=O)OC[C@H]1O[C@@](COC(C)=O)(O[C@H]2O[C@H](COC(C)=O)[C@@H](OC(C)=O)[C@H](OC(C)=O)[C@H]2OC(C)=O)[C@@H](OC(C)=O)[C@@H]1OC(C)=O`, the call in assay [1], in [3], in assay [4], in assay [5], in [6] and in [7] was inactive. The outcome in [8] and in assay [9] was inactive. Besides, in assay [2], the AC50 is 47.5 µM (active).
Turning to `Nc1nc2ncc(CNc3ccc(C(=O)N[C@@H](CCC(=O)O)C(=O)O)cc3)nc2c(=O)[nH]1`, the molecule was called inactive in [1], in assay [3], in assay [4], in [5], in [6] and in assay [7]. In addition, the molecule was classed as inactive in assay [8] and in assay [9]. In [2], the AC50 was 78.5 µM (active).
Regarding `Cn1c(=O)c2c(ncn2C)n(C)c1=O`, the outcome in assay [1], in [3], in assay [4], in [5], in [6] and in assay [7] was inactive. Besides, the molecule was classed as inactive in assay [8] and in assay [9]. For the same molecule, in assay [2], the AC50 is 50 µM (active).
As for `O=C1OC(=O)C2C3C=CC(C3)C12` (stereo not drawn), the call in assay [1], in [3], in [4], in assay [5], in assay [6] and in [7] was inactive. Besides, the molecule was called inactive in assay [8] and in [9]. Also, the AC50 in [2] is 84.5 µM (active).
Turning to `CCCCCCc1ccc(O)cc1O`, the result in assay [1], in assay [3], in [4], in assay [5], in assay [6] and in assay [7] was inactive. Moreover, the molecule was classed as inactive in assay [8] and in assay [9]. In addition, in assay [2], the AC50 is 77.7 µM (active).
For `Cc1[nH]cnc1C[C@H]1CCc2c(C)c3ccccc3n2C1=O`, the AC50 is 32 µM (active) in [1]; 10.7 µM (active) in [2]; 79.9 µM (active) in assay [3]; 75.4 µM (active) in assay [4]; 62 µM (active) in [5]; 68.5 µM (active) in assay [7]. Besides, the values for the AC50 in [8] and in assay [9] were 25.2 µM (active) and 10.6 µM (active), respectively. For the same molecule, in assay [6], the molecule was classed as inactive.
For the molecule `COCCOCCOCCOC`, the molecule was classed as inactive in assay [1], in assay [2], in assay [3], in assay [4], in [5] and in assay [6]. Also, the outcome in assay [7], in assay [8] and in assay [9] was inactive.
Turning to `CCCN(C1CCN(C(=O)C2CCNCC2)CC1)[C@@H]1CCc2ccc(OC)cc2C1`, the AC50 in [1] was 57.5 µM (active); in [3] it was 50 µM (active); in assay [4] it was 50 µM (active); in assay [6], 27.6 µM (active); in assay [7] it was 15.2 µM (active); in assay [9], 42.9 µM (active). Also, the molecule was classed as inactive in [2], in assay [5] and in assay [8].
Turning to `CN(C)c1ccc(N=NS(=O)(=O)O)cc1`, the call in assay [1], in assay [3], in [4], in [5], in [7] and in assay [9] was inactive. Moreover, the AC50 was 17.9 µM (active) in assay [2], 16.4 µM (active) in [6] and 31 µM (active) in assay [8].
`O=C(OC[C@H]1O[C@@H](OC(=O)c2cc(O)c(O)c(OC(=O)c3cc(O)c(O)c(O)c3)c2)[C@H](OC(=O)c2cc(O)c(O)c(OC(=O)c3cc(O)c(O)c(O)c3)c2)[C@@H](OC(=O)c2cc(O)c(O)c(OC(=O)c3cc(O)c(O)c(O)c3)c2)[C@@H]1OC(=O)c1cc(O)c(O)c(OC(=O)c2cc(O)c(O)c(O)c2)c1)c1cc(O)c(O)c(OC(=O)c2cc(O)c(O)c(O)c2)c1`: the AC50 in assay [1] is 9.23 µM (active); in assay [2] it was 9.36 µM (active); in assay [5], 3.26 µM (active); in assay [9] it was 9.66 µM (active). In addition, the call in assay [3], in [4], in assay [6], in assay [7] and in assay [8] was inactive.
Consider `COc1ccc(-n2nc(C(F)F)cc2-c2ccc(S(C)=O)cc2)cc1` (stereo not drawn), for which the molecule was called inactive in [1], in assay [3], in [4], in assay [5], in [6] and in [7]. Besides, the outcome in [8] and in [9] was inactive. For the same molecule, the AC50 in assay [2] was 60.3 µM (active).
For `On1ccccc1=S`, the molecule was called inactive in [1], in assay [2], in assay [3], in assay [4], in [5] and in assay [6]. Also, the molecule was called inactive in assay [7], in assay [8] and in assay [9].
Regarding `COc1ccc(/C=C/S(=O)(=O)NC(=O)c2ccc(C)cc2Cl)cc1`, the molecule was classed as inactive in [1], in [3], in assay [4], in assay [5], in [6] and in assay [7]. The outcome in assay [8] and in assay [9] was inactive. The AC50 in assay [2] is 50 µM (active).
`Nc1ccc(Nc2ccccc2)cc1`: the AC50 is 50 µM (active) in assay [1], 10.9 µM (active) in assay [2] and 63.2 µM (active) in assay [8]. In addition, the molecule was called inactive in [3], in assay [4], in assay [5], in assay [6], in assay [7] and in assay [9].
Take `CCOC(=O)c1ccc(C2CCC(NC[C@H](O)COc3ccc(O)c(NS(C)(=O)=O)c3)CC2)cc1` (stereo partly drawn): the result in assay [1], in assay [3], in assay [4], in assay [5], in [7] and in assay [8] was inactive. For the same molecule, the call in assay [9] was inactive. For the same molecule, the results for the AC50 in assay [2] and in [6] were 73.3 µM (active) and 8.31 µM (active), respectively.
Regarding `CCc1cc(SCc2sc(-c3ccc(C(F)(F)F)cc3)nc2CN2CCN(c3ccc(OC)cc3)CC2)ccc1OCC(=O)O`, the AC50 is 5.55 µM (active) in assay [1]; 7.69 µM (active) in assay [2]; 92.2 µM (active) in [3]; 92.4 µM (active) in [4]; 8.67 µM (active) in assay [5]; 93.5 µM (active) in [6]. The concentration at half-maximal activity (AC50) was 25 µM (active) in [7], 92.7 µM (active) in [8] and 90.3 µM (active) in assay [9].
Regarding `CC(O)CN(CCN(CC(C)O)CC(C)O)CC(C)O` (stereo not drawn), the molecule was called inactive in [1], in assay [3], in assay [4], in assay [5], in assay [7] and in assay [8]. Moreover, the result in assay [9] was inactive. The AC50 in assay [2] is 50 µM (active); in assay [6], 12.4 µM (active).
Turning to `CCNc1ccccc1`, the result in assay [1], in assay [3], in [4], in [5], in [6] and in assay [7] was inactive. Also, the call in [8] and in [9] was inactive. For the same molecule, the AC50 in assay [2] was 9.94 µM (active).
Take `C1N2CN3CN1CN(C2)C3`: the result in assay [1], in assay [3], in assay [4], in assay [5], in assay [6] and in [7] was inactive. The molecule was classed as inactive in [8] and in assay [9]. Also, in [2], the AC50 was 51 µM (active).

What is called AC50 is the midpoint of the concentration-response curve, whichever way the signal moves.
